The text below walks through data of PubChem BioAssay (NCI).

The nature of test [1]: NCI Yeast Anticancer Drug Screen. Data for the rad50 strain (AID 155).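 Note: 0% = growth of vehicle-only cultures of the same strain.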 Particulars: S. cerevisiae rad50 strain growth inhibition; at 50.0 µM; active compounds read high. In short, it runs like this:
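Genetically altered yeast (DNA repair pathway); compound treatment; growth inhibition vs vehicle ctrl.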

A short description of test [2]: NCI Yeast Anticancer Drug Screen. Data for the mec2-1 strain (AID 157). Particulars: S. cerevisiae mec2-1 strain, at 50.0 µM, active compounds read high. In short, it runs like this: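 Using mec2-1 yeast: add compound, measure growth, express inhibition versus vehicle-treated cultures.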
The nature of test [3]: NCI Yeast Anticancer Drug Screen. Data for the sgs1 mgt1 strain (AID 161).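 Note: 0% = growth of cultures given vehicle only.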 Particulars: S. cerevisiae sgs1 mgt1 strain, at 50.0 µM, active compounds read high. In short, it runs like this:
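Compounds are added to genetically altered yeast, and growth is compared with cultures given vehicle alone to give percent inhibition.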

Test [4] can be described thus: NCI Yeast Anticancer Drug Screen. Data for the cln2 rad14 strain (AID 165).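 Note: 0% = growth equal to vehicle treated cultures.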 Particulars: S. cerevisiae cln2 rad14 strain, at 50.0 µM, active compounds read high. The gist of the method: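 Yeast strain cln2 rad14, bearing defects in cell cycle control and DNA repair, serves as the test system; values reflect growth inhibition compared with vehicle.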
Test [5] in a line: NCI Yeast Anticancer Drug Screen. Data for the bub3 strain (AID 167). Particulars: S. cerevisiae bub3 mutant strain, at 50.0 µM, active compounds read high. In short, it runs like this: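 Yeast carrying a defined mutation is treated with each compound, and growth is compared with that of vehicle-exposed cells to give inhibition.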
A short description of test [6]: NCI Yeast Anticancer Drug Screen. Data for the mlh1 rad18 strain (AID 175). Particulars: S. cerevisiae mlh1 rad18 strain growth inhibition; at 50.0 µM; active compounds read high. In short, it runs like this: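 Steps: expose repair-defective yeast to compound; measure growth; express inhibition against vehicle-treated controls.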

Values joined by “and” are separate entries in the source; they are usually repeats but may differ in a detail not shown here. Equal entries are not always repeated. About 79,000 compounds went through this panel and 15% of them were active in at least one assay; those are over-represented in the sample as a whole. Unmarked numbers belong to inactive results. Active and inactive are the calls of the source. Cut-off read from the data, not from the text of the source: active = growth inhibition above about 70%; inactive = the rest.

Turning to `O=c1c(I)c[nH]cc1I`, the growth inhibition in test [1] was -12.1% and -3.2%; in test [2], -15.9% and 14.1%; in test [3], -24.1% and 4.45%; in test [4], 3.35% and 22.6%; in test [5] it was -9.4% and 15.7%; in test [6] it was 22.2% and 14.8%.
As to `OC1CCCC(O)C1O` (stereo unspecified), the growth inhibition in test [1] is 1.25% and 6.1%; in test [2], -2.7% and -12.9%; in test [3], 14.1% and 9.8%; in test [4] it was -7.2% and -2%; in test [5], 3.9% and 20.6%; in test [6], -2.65% and -4.4%.
With `O=C(O)/C=C/C=C/C(=O)O`, the growth inhibition in test [1] is -5.1% and 14.2%; in test [2] it was -4.45% and -10.2%; in test [3], -3.8% and -1.95%; in test [4] it was 7.8% and -17.9%; in test [5] it was -0.8% and -14.6%; in test [6], -10.6% and 2.75%.
For `O=C1NC2OC(CO)C(O)C(O)C2O1` (stereo unspecified), the growth inhibition in test [1] was -44.6% and -35.5%; in test [2], -7.65% and -15.7%; in test [3], -51% and -63%; in test [4], -24.5% and -10.2%; in test [5] it was -61.6% and -22.9%; in test [6], -64.4% and -54.4%.
Take `COc1ccc2[nH]ccc(=O)c2c1`: the growth inhibition in test [1] is -28.1% and 8.75%; in test [2] it was -24.3% and -0.05%; in test [3], -47.5% and 12.3%; in test [4] it was -4.25% and -5.6%; in test [5], -43% and -3.7%; in test [6], -18.7% and 5.95%.
Take `O=C1CC(=P(c2ccccc2)(c2ccccc2)c2ccccc2)C(=O)O1`: the growth inhibition is 24.1% and -0.65% in test [1]; 24.5% and -1% in test [2]; 13.2% and 0% in test [3]; 14.7% and 9.8% in test [4]; 10.8% and -4.15% in test [5]; 12.2% and 5.5% in test [6].
As to `CCOC(=O)C(CC(C(=O)OCC)C(=O)OCC)C(=O)OCC`, the growth inhibition in test [1] is -21.1% and -11.8%; in test [2], -15.1% and -16.2%; in test [3], -6.3% and -20.6%; in test [4], 10.7% and -16.1%; in test [5], 10.8% and -12.5%; in test [6], -25.1% and -9.15%.
In the case of `OCC1OC(n2cnc3cncnc32)C(O)C1O` (stereo unspecified), the growth inhibition in test [1] was 12.4% and 3.3%; in test [2], -40% and 24.9%; in test [3] it was 13.4% and 23.4%; in test [4], 12.3% and -35.8%; in test [5] it was -3.65% and 22.6%; in test [6], 2.15% and 29.9%.
On to `C[N+](C)(C)CCO`, for which the growth inhibition was -16.1% and 2.25% in test [1]; -22.9% and -8.65% in test [2]; -5.85% and -6.65% in test [3]; 21.1% and 13.4% in test [4]; 16.5% and 16.8% in test [5]; 0.85% and -2.2% in test [6].
With `CC(=O)N(O)CCCCCNC(=O)CCC(=O)N(O)CCCCCNC(=O)CCC(=O)N(O)CCCCCN`, the growth inhibition was 12.6% and 8% in test [1]; -9.65% and -0.45% in test [2]; 2.1% and -5.3% in test [3]; 6.9% and 5.75% in test [4]; 9.55% and 0.5% in test [5]; 11.4% and 4.05% in test [6].
For `O=C(O)C(Cc1ccc(O)cc1)NS(=O)(=O)Cc1ccccc1` (stereo unspecified), the growth inhibition in test [1] was -12.8% and 7.15%; in test [2] it was -5.85% and 17.5%; in test [3], -3.1% and 14.7%; in test [4], 0.4% and -22.2%; in test [5] it was -55.3% and 19.9%; in test [6], -19.1% and 3.8%.
With `O=C(CCl)OCCC1CCCCC1`, the growth inhibition is 9.3% and -7.6% in test [1]; -16.7% and -17.1% in test [2]; 5.15% and -10.8% in test [3]; -8.7% and -29.4% in test [4]; 5.6% and 6.1% in test [5]; 1.4% and -16.4% in test [6].
Turning to `NC(N)=N/N=C(/C=N/N=C(N)N)C(O)C(O)CO` (stereo unspecified), the growth inhibition was -11% and -10.4% in test [1]; -1.95% and -8.1% in test [2]; -7.6% and 3.3% in test [3]; -39.3% and -17.4% in test [4]; -18.1% and -13.7% in test [5]; -20.4% and -19.9% in test [6].
With `O=C(O)/C=C/c1ccccc1`, the growth inhibition in test [1] is 15.1% and 41.8%; in test [2], 16.6% and 2.4%; in test [3], 27.5% and 7.65%; in test [4], 14.8% and 7.35%; in test [5] it was 4.1% and 19.3%; in test [6], 22.2% and 31.9%.
With `CC(=O)OCC1OC(n2c(=S)n(-c3ccc(C)cc3)c(=O)c3ccccc32)C(OC(C)=O)C(OC(C)=O)C1OC(C)=O` (stereo unspecified), the growth inhibition was 2.2% and 32% in test [1]; 6.1% and 18.4% in test [2]; -11.1% and 15.9% in test [3]; 21% and 21.2% in test [4]; -6.65% and 14.7% in test [5]; -9.4% and 4.9% in test [6].
For the compound `O=C1OC(=O)C2C3CCCCC3=C3CCCCC3C12` (stereo unspecified), the growth inhibition in test [1] is 2.7% and 11.1%; in test [2], 41.5% and -8.4%; in test [3] it was -3.25% and 4.25%; in test [4] it was 8.6% and -9.1%; in test [5], 22.2% and 3.9%; in test [6], -5.3% and 13.6%.
`COC(=O)C(Cc1ccccc1)NC(=O)C(CNC(=O)OCc1ccccc1)C(=O)OCc1ccccc1` (stereo unspecified): the growth inhibition in test [1] was 16.2% and -13.2%; in test [2] it was -5.6% and -6.65%; in test [3], -1.9% and -8.85%; in test [4] it was 0.65% and -3.55%; in test [5], -3.5% and -20.5%; in test [6], -11.1% and -10.2%.
Consider `OCC(O)C(O)C(O)C(O)[C@@H](O)c1nc2ccccc2[nH]1` (stereo partly specified), for which the growth inhibition was -5.1% and -12.2% in test [1]; 3% and -0.15% in test [2]; -2.75% and -4.4% in test [3]; -34.5% and -16.2% in test [4]; 2.8% and 21.2% in test [5]; -3.8% and 12.2% in test [6].
`CCCCc1c(C#N)c(=O)n2c(N)c(C(=O)OCC)cnc2c1SC`: the growth inhibition is -8.45% and 11.1% in test [1]; -3.4% and 14.9% in test [2]; 8.3% and -12.1% in test [3]; -7.6% and -34% in test [4]; 5.65% and -7.9% in test [5]; 9.15% and -5.05% in test [6].
With `Cc1ccc(C2=Nc3c(N)nc(N)nc3NC(c3ccccc3)C2)cc1` (stereo unspecified), the growth inhibition was 78.3% (active) and 79.8% (active) in test [1]; 81.8% (active) and 79.5% (active) in test [2]; 89.2% (active) and 89.4% (active) in test [3]; 63.5% and 62.7% in test [4]; 75.8% (active) and 77.4% (active) in test [5]; 90% (active) and 88.4% (active) in test [6].
On to `COc1ccc2c(c1OC)CN(C)CCc1cc3c(cc1C(=O)C2)OCO3`, for which the growth inhibition in test [1] was -5.15% and -35.8%; in test [2], 15.7% and -17.1%; in test [3], -0.5% and -14.6%; in test [4], 49.6% and 11.8%; in test [5] it was 7.7% and -18.5%; in test [6] it was -29.9% and -8.35%.
